# Measurements as given in PubChem BioAssay AID1259240 (Keith Lab, Institute of Cancer Science, University of …, 2017).
# Unmarked numbers belong to inactive results. Activity calls are given as the source filed them. Cut-off read from the data, not from the text of the source: active = fold change mostly below about -2 (no sharp cut-off); inactive = mostly above about -1.8.
# Assay: TERT promoter activity modulators, primary screen, cell-based, luciferase reporter, human (AID 1259240)
# Details: A2780 TERT promoter luciferase reporter, 16 h; at 20 µM, fold versus average of vehicle-only wells
SMILES,fold change,outcome
CCN1CCN(C(=O)CN2C(=O)COc3ccc(S(=O)(=O)N4CCC(C)CC4)cc32)CC1,1.16,
O=C1C2CCCCC2C(=O)N1c1nc2nc(-c3ccccc3)cc(=O)n2[nH]1 (stereo not given),1.17,
c1csc(CSc2nnc3sc4ccccc4n23)c1,1.26,
CCOC(=O)CSc1nnc(-c2c[nH]c3ccccc23)n1CCOC,,inactive
COc1ccc(-c2nc3s/c(=C\c4cc(OC)c(OC)c(OC)c4)c(=O)n3n2)cc1OC,1.65,
COc1ccc(Cl)cc1Nc1nc(-c2c(C)nc3ncccn23)cs1,-3.45 (active),
Cc1cc2c(cc1C)NC(c1nc3ccccc3[nH]1)C1=C(CC(C)(C)CC1=O)N2 (stereo not given),-1.29,
Cc1cc(Oc2ccccc2)nc(SCC(N)=O)n1,1.5,
O=C(Cn1nc(C(F)F)cc1C1CC1)N1CCCC1,1.2,
C=C1c2cc(CC)ccc2NC(=O)N1c1ccc(C)cc1,1.01,
CCOC(=O)c1nn(-c2ccc(Cl)cc2)c(=O)c2c(NC(=O)C3CC3)scc12,-1.1,
CN(CC(=O)O)S(=O)(=O)c1cccc2cccnc12,-1.07,
CC1CCN(S(=O)(=O)c2ccc3c(c2)N(CC(=O)NCCN2CCCC2)C(=O)CO3)CC1,-1.01,
Cc1ccc(C2CC(=O)Nc3cc4c(cc32)OCCO4)cc1Br (stereo not given),-1.14,
O=c1/c(=C/c2ccco2)sc2nc(-c3ccco3)nn12,-1.71,
Cc1[nH]n(-c2nc3ccccc3[nH]2)c(=O)c1C=Nc1ccc(F)cc1,,inactive
O=C(Nc1ccc2nc3n(c(=O)c2c1)CCCCC3)C(=O)NC1CCCCC1,-1.44,
Cc1nc2c(-c3ccccc3)c(C)nn2c(C)c1CCC(=O)NO,-1.49,
CCC(C)(C)C(=O)Nc1nc2c(s1)C(=O)CC(C)(C)C2,1.17,
O=c1[nH]cnc2c1c(-c1ccccc1)cn2-c1ccc(F)cc1,,inactive

SMILES,fold change,outcome
Cc1noc(C(=O)Nc2cccnc2Cl)c1Cl,1.48,
Cc1cccc2sc(NC(=O)c3ccc(CNc4c(NC5CCCC5)c(=O)c4=O)cc3)nc12,-1.04,
CC(C)C(C(=O)O)N1C(=O)/C(=C/c2cccs2)SC1=S (stereo not given),-3.32 (active),
CCOC(=O)C1=C(CS(=O)(=O)c2ccc(F)cc2)NC(=O)NC1c1cc(OC)ccc1OC (stereo not given),1.65,
Fc1ccc(Br)cc1C1C=C(c2cccnc2)Nc2ncnn21 (stereo not given),,inactive
CCOc1ccc(-n2c(O)c(C3=c4cc(Br)ccc4=NC3=O)[nH]c2=S)cc1,,inactive
Cc1cc(NS(=O)(=O)c2ccc(NC(=O)[C@@H]3CCCC[C@@H]3C(=O)O)cc2)no1,-1.94,
COc1ccc(/C=c2\sc3nc(-c4cc(OC)c(OC)c(OC)c4)nn3c2=O)c(OC)c1,-1.26,
O=C(O)COc1ccc(/C=C2/NC(=O)N(c3ccccc3)C2=O)cc1,-1.53,
CC1CC(C)CN(C(=O)C2CCC(CNS(=O)(=O)c3cccc4nsnc34)CC2)C1 (stereo not given),-1.1,
O=C(CN1C(=O)COc2ccc(S(=O)(=O)N3CCCC3)cc21)NCCCN1CCOCC1,-1.17,
CCc1cccc(Nc2nc3ccccc3n3cnnc23)c1,-4.16 (active),
COc1cc(Cl)cc(OC)c1NC(=O)Nc1ccc2snnc2c1,-1.47,
O=C(O)Cn1cc(/C=C2/C(=O)Nc3ccccc32)c2ccccc21,1.41,
CCOC(=O)C1=C(CS(=O)(=O)c2ccc(Cl)cc2)NC(=O)NC1c1ccc(OCC)cc1 (stereo not given),1.7,
COc1ccc(OC(C)c2nc(-c3ccc(C)cc3)no2)cc1 (stereo not given),-1.29,
COc1ccc2c(=O)c(Oc3ccc(C)cc3)c(C(F)(F)F)oc2c1,-1.15,
CN1CCc2c(sc3c2C(=O)NC(c2ccc(OC(=O)c4ccccc4Cl)cc2)N3)C1 (stereo not given),-1.85,
Cc1cc(C)n(-c2nc3ccccc3n3nnnc23)n1,1.46,
Cc1ccc2oc(-c3cc(NC(=O)c4ccc5c(c4)OCCO5)ccc3O)nc2c1,,active
